Source: PubChem BioAssay
NOMO-1 viab – NOMO-1 AML cell viability reduction, primary screen, STK33 inhibitor project, CellTiter-Glo luminescence; 37,000 tested, 7.5% active; NOMO-1 AML viability, 72 h; inhibition, % (no concentration beside the values); AID 2330, 2010; in the data active means inhibition above about 80%; inconclusive means no clear call, values can overlap the other calls
U2OS ROS induce – ROS inducers in U2OS cancer cells, primary screen, cell-based, H2DCF-DA fluorescence; U2OS ROS induction; ROS induction (% of piperlongumine), % at 10 µM; 46,000 tested, 2% active; AID 624156, 2012; in the data active means ROS induction above about 79%, passing the limit was not always enough; inconclusive means no clear call, values can overlap the other calls
Each line names hits and unclear results; the compound was inactive in the other large screens. The entries come from a sample that favours hits as a whole.

Cc1ccc2c(c1)c1nnc(SCCN3CCOCC3)nc1n2C	none
C[C@H]1CN([C@@H](C)CO)C(=O)c2cccc(NS(=O)(=O)c3ccc(Cl)cc3)c2O[C@@H]1CN(C)CC1CC1	none
Cc1ccc(S(=O)(=O)Nc2ccc3c(c2)C(=O)N([C@H](C)CO)C[C@H](C)[C@H](CN(C)C(=O)Nc2ccc(C(F)(F)F)cc2)OCCCC[C@@H](C)O3)cc1	NOMO-1 viab 114
O=C(CSc1nnc(-c2ccncc2)n1-c1ccccc1)NC1CCCCC1	none
C[C@H](CO)N1C[C@H](C)[C@H](CN(C)Cc2ccc(Cl)c(Cl)c2)Oc2ccc(NS(=O)(=O)c3cn(C)cn3)cc2CC1=O	none
C[C@H]1CN([C@@H](C)CO)C(=O)c2cc(NC(=O)Nc3ccc4c(c3)OCO4)ccc2O[C@H]1CN(C)Cc1ccc2c(c1)OCO2	NOMO-1 viab 93.2
CC(=O)Oc1ccccc1OCc1nn(C)c2ccccc12	none (no result: NOMO-1 viab)
CNC[C@H]1Oc2c(NS(=O)(=O)c3ccccc3)cccc2C(=O)N([C@@H](C)CO)C[C@@H]1C	none
C=C1CC[C@H]2C(=C)CC[C@@]3(O)C(=C)C(=O)O[C@@H]3[C@@H]12	NOMO-1 viab 109.9
C[C@H](CO)N1C[C@H](C)[C@H](CN(C)Cc2ccc(Cl)c(Cl)c2)Oc2ccc(NC(=O)NC3CCCCC3)cc2CC1=O	NOMO-1 viab 99.6
Cc1nc2ccccc2n1CC(O)COCC1CC=CCC1 (stereo not drawn)	none
C[C@@H]1CN([C@@H](C)CO)C(=O)c2cc(NC(=O)Cn3cnnn3)ccc2O[C@@H]1CN(C)Cc1ccc(C(=O)Nc2ccccc2N)cc1	none
C[C@H](CO)N1C[C@H](C)[C@@H](CN(C)Cc2ccc(C(=O)Nc3ccccc3N)cc2)Oc2ccc(NC(=O)Cc3cn(C)c4ccccc34)cc2C1=O	none
C[C@H](CO)N1C[C@H](C)[C@H](CN(C)Cc2ccc3c(c2)OCO3)Oc2c(NC(=O)Nc3ccc(C(F)(F)F)cc3)cccc2C1=O	NOMO-1 viab 104
C[C@@H]1CN([C@@H](C)CO)C(=O)c2cccc(NC(=O)Nc3ccc(C(F)(F)F)cc3)c2O[C@H]1CN(C)Cc1ccc2c(c1)OCO2	NOMO-1 viab 85
C[C@H](CO)N1C[C@H](C)[C@H](CN(C)C(=O)Nc2ccc(F)cc2)Oc2ccc(NC(=O)Nc3cccc4ccccc34)cc2CC1=O	none
COc1ccc(NC(=O)N(C)C[C@@H]2Oc3c(NS(=O)(=O)c4ccc(C)cc4)cccc3C(=O)N([C@H](C)CO)C[C@H]2C)cc1	none
CCC(=O)c1ccc(OC)cc1OC	none
COc1ccc(S(=O)(=O)Nc2ccc3c(c2)C(=O)N([C@H](C)CO)C[C@H](C)[C@@H](CN(C)Cc2ccc(Cl)c(Cl)c2)OCCCC[C@@H](C)O3)cc1	NOMO-1 viab 125, U2OS ROS induce 151
COc1ccc(S(=O)(=O)N(C)C[C@H]2Oc3ccc(NS(=O)(=O)c4ccc(C)cc4)cc3CC(=O)N([C@H](C)CO)C[C@H]2C)cc1	none
C[C@H]1CN([C@@H](C)CO)C(=O)Cc2cc(NC(=O)NC3CCCCC3)ccc2O[C@H]1CN(C)S(=O)(=O)c1ccc(Cl)cc1	NOMO-1 viab 128, U2OS ROS induce 130
CCc1cc(C(=O)OC)c(NC(=O)CC2Nc3cccc4cccc(c34)NC2=O)s1 (stereo not drawn)	none
c1ccc(N=c2scc(-c3cccs3)n2-c2ccccc2)cc1	none
C[C@@H]1CN([C@H](C)CO)C(=O)c2cc(NS(C)(=O)=O)ccc2O[C@@H]1CN(C)Cc1ccccc1	none
C[C@@H]1CN([C@@H](C)CO)C(=O)c2cccc(NC(=O)CCCCCC(=O)Nc3ccccc3N)c2O[C@H]1CN(C)CC1CCCCC1	NOMO-1 viab 137.9, U2OS ROS induce 82.3
COC(=O)c1c(/N=C/c2c(O)n(Cc3ccccc3)c(=O)[nH]c2=O)sc2c1CCCC2	none (no result: NOMO-1 viab)
COc1ccc(S(=O)(=O)N(C)C[C@@H]2Oc3ccc(NC(=O)Nc4ccc(C(F)(F)F)cc4)cc3CC(=O)N([C@H](C)CO)C[C@@H]2C)cc1	NOMO-1 viab 114.7
COc1ccc(S(=O)(=O)Nc2ccc3c(c2)C(=O)N([C@H](C)CO)C[C@H](C)[C@H](CN(C)Cc2ccc(C(F)(F)F)cc2)OCCCC[C@@H](C)O3)cc1	NOMO-1 viab 105
CCCCc1c(-c2ccc(OC)cc2)[nH]c2nccnc12	none
O=C(CCCCCCC(=O)Nc1ccccc1O)N/N=C/c1ccc([N+](=O)[O-])c(O)c1	none (no result: NOMO-1 viab)
C[C@H]1CN([C@@H](C)CO)C(=O)c2cccc(NC(=O)Nc3ccc(C(F)(F)F)cc3)c2O[C@@H]1CN(C)Cc1ccc2c(c1)OCO2	NOMO-1 viab 109
Clc1ccc(-c2nc(N3CCCCC3)c3ccccc3n2)cc1	none (no result: NOMO-1 viab)
O=C(CN1C(=O)c2ccccc2S1(=O)=O)Nc1ccc(Cl)c(Cl)c1	none
Nc1c(C(=O)NCc2ccccn2)nnn1-c1ccc(OC(F)(F)F)cc1	none (no result: NOMO-1 viab)
COC1=CC(=O)OC1C(O)C(O)C(OC(C)=O)c1ccccc1 (stereo not drawn)	none
CCCCN(C)S(=O)(=O)c1ccc(C(=O)Nc2nc3ccc4ccccc4c3s2)cc1	none (no result: NOMO-1 viab)
COC(Cn1c(SCC(=O)Nc2cc(Cl)cc(Cl)c2)nnc1-c1ccccc1)OC	none (no result: NOMO-1 viab)
C[C@H]1CN([C@@H](C)CO)C(=O)Cc2cc(NC(=O)Nc3ccccc3)ccc2O[C@H]1CN(C)Cc1ccc(Oc2ccccc2)cc1	none
C[C@H]1CN([C@@H](C)CO)C(=O)Cc2cc(NC(=O)CCN3CCOCC3)ccc2O[C@@H]1CN(C)Cc1ccc(Oc2ccccc2)cc1	none
